# Source: PubChem BioAssay AID463173 (ICCB-Longwood Screening Facility, Harvard Medical School, 2010)
# The whole screen tested about 52,000 compounds, of which about 4,300 (8.3%) were called active. The full list was thinned out, with actives kept by preference. A number with no mark means an inactive call. No stated cut-off is given here; in the data, active means survival mostly below about 52% (no sharp cut-off); inactive means mostly above about 56%.
# System: DeltatarO mutant
# Assay: S. aureus survival, RN4220 and DeltatarO strains – OD600, teichoic acid synthesis inhibitors, primary screen (AID 463173)
# Conditions: S. aureus RN4220 wild type/DeltatarO growth, OD600, 18 h, stronger effect = lower value, screened at 18.75 µg/mL (by protocol)
row,Structure (SMILES),survival
1,CC(C)(C)c1ccc(C(=O)Nc2nc3nc(-c4ccccc4)cc(=O)n3[nH]2)cc1,94%
2,CCc1cccc(NC(=O)Cn2c(=O)n(CC(=O)NCCc3ccccc3)c(=O)c3ccccc32)c1,102%
3,COc1ccc(-c2cc(C(F)(F)F)nc(SCC(=O)N(C)Cc3ccccc3)n2)cc1OC,33% (active)
4,Nc1nonc1-c1nc2ccccc2n1CCn1c(-c2nonc2N)nc2ccccc21,82%
5,CCc1ccc(S(=O)(=O)c2nnn3c2nc(N2CCOCC2)c2sccc23)cc1,83%
6,COc1cccc(NC(=O)C2CCCN(S(=O)(=O)c3cccc4nonc34)C2)c1 (configuration not stated),90%
7,CC(C)CC(=O)Nc1nc2c(s1)CC(C(C)(C)C)CC2 (configuration not stated),102%
8,CCCCC1CCC(C(=O)N2CC(=O)Nc3ccc(Cl)cc3C2c2ccc(F)cc2)CC1 (configuration not stated),40% (active)
9,O=C(Nc1cccc(-c2nc3ccccc3o2)c1)c1cccc2c(Cl)cccc12,46%
10,COc1ccc(NC(=O)C2CCCN(C(=O)c3cnn(-c4ccccc4)c3-n3cccc3)C2)cc1 (configuration not stated),70%
11,Cc1ccc2c(CC(=O)N(Cc3ccc(N(C)C)cc3)Cc3ccco3)coc2c1C,45% (active)
12,COc1ccccc1OC(C)C(=O)Nc1c(C(=O)c2ccc(Cl)cc2)oc2ccccc12 (configuration not stated),81%
13,CCOc1ccc(N2CC(c3nc4ccccc4n3CCC3CCCCC3)CC2=O)cc1 (configuration not stated),33% (active)
14,Cc1[nH]n(-c2ccccc2)c(=O)c1C(c1cc(Cl)ccc1O)c1c(C)[nH]n(-c2ccccc2)c1=O,49%
15,CCCCn1c(C2CC(=O)N(c3ccc(OCC)cc3)C2)nc2ccccc21 (configuration not stated),63%
16,Fc1ccc(-n2ncc3c(Nc4ccc5c(c4)OCCO5)ncnc32)cc1,97%
17,CCOc1ccc(-c2cc(C(=O)NCCc3ccc(OC)c(OC)c3)[nH]n2)cc1,77%
18,Cc1cc(C)c(NC(=O)Cn2nnc(-c3ccccc3)n2)c(C)c1,63%
19,COCCCNC(=O)N1[C@H](c2cccs2)[C@@H](C)C(=O)[C@@H](C)[C@@H]1c1cccs1,47%

row,Structure (SMILES),survival
1,Cc1ccc(C(=O)/C=C/c2cn(CC(O)CN3CCc4ccccc43)c3ccccc23)cc1 (configuration not stated),73%
2,COc1ccc2c(CNCc3cccs3)c(C(=O)O)n(Cc3cccc(F)c3)c2c1,72%
3,CCc1ccc2ncc3c(-c4ccccc4)nn(-c4ccccc4)c3c2c1,5% (active)
4,Cc1c(CNC2CCCCC2)c(C(=O)O)c(C)n1Cc1ccc(F)cc1,85%
5,Cc1cc(=O)n2c(C(=O)Nc3ccc(F)c(Cl)c3)c(C(=O)Nc3cccc(C)c3C)sc2n1,65%
6,COc1ccc2c(C)c(CCC(=O)NCCc3ccccc3OC)c(=O)oc2c1,77%
7,CCOc1cc(CNc2ccc(O)cc2)ccc1OCc1ccc(Cl)cc1,53%
8,COc1ccc(-c2noc(-c3cccc(OC)c3OC)n2)cc1,8% (active)
9,CCn1c(C(=O)NCc2cc(Br)ccc2OC)cc2oc3ccccc3c21,67%
10,CCc1cccc(C)c1Nc1c(-c2cccc(O)c2)nc2nc(C)cc(C)n12,66%
11,CCOc1ccc(CCNC(=O)CN2C(=O)COc3ccc(S(=O)(=O)N4CCCC4)cc32)cc1,69%
12,Cc1ccc(/C=C/c2nc3ccccc3[nH]2)cc1,67%
13,COc1ccccc1CNC(=O)CCc1c(C)nc2c(c(C)nn2-c2ccc(C)c(C)c2)c1C,69%
14,O=C(NCc1ccc(Cl)cc1)c1cc(S(=O)(=O)N2CCCCC2)c[nH]1,103%
15,COc1ccc(-c2csc3nc(-c4ccc(F)cc4)oc(=O)c23)cc1,61%
16,Cc1ccc2onc(CC(=O)N3CCN(c4ccccc4)CC3)c2c1,40% (active)
17,Cc1ccc(C)c(NC(=O)CSc2ncc(S(=O)(=O)c3ccc(C)c(Cl)c3)c(=O)[nH]2)c1,66%
18,COc1ccc(NC(=O)N(C(C)C)C2CCN(C(C)=O)CC2)c(OC)c1,-2% (active)
19,O=C(CSc1nc(-c2ccccc2)cc(=O)[nH]1)Nc1ccccc1F,89%

row,Structure (SMILES),survival
1,COc1ccc(CCNC(=O)Cn2c(=O)nc(-c3ccccc3)c3cc(Cl)ccc32)cc1OC,94%
2,CCc1nc(-c2cc(S(=O)(=O)N3CCN(c4ccccc4OC)CC3)ccc2OC)no1,42% (active)
3,CCOC(=O)c1cc2c(=O)n3ccccc3nc2n(Cc2ccco2)c1=NC(=O)c1ccc(Br)cc1,55%
4,COc1ccccc1CNC(=O)CSc1ncc2c(n1)-c1ccc(Cl)cc1N(Cc1ccccc1)S2(=O)=O,32% (active)
5,O=C(CCn1cccn1)NCc1ccc(Cl)cc1,73%
6,COc1cc(C(=O)NCC(c2cccnc2)N2CCc3ccccc32)cc(OC)c1OC (configuration not stated),44% (active)
7,COc1cccc(-c2nc(-c3ccc(-c4ccccc4)nc3OC)no2)c1,10% (active)
8,CCN(Cc1ccccc1)C(=O)Cn1c(=O)n(-c2cccc(C)c2)c(=O)c2c1c1cc(OC)ccc1n2C,59%
9,CCc1ccc(-c2nc3cc(NC(=O)c4ccc(C)c(C)c4)ccc3o2)cc1,151%
10,CC1(C)Cc2[nH]c(=S)c(C#N)cc2CO1,88%
11,CCOc1ccc(CNC(=O)c2cc3ccccn3n2)cc1OC,74%
12,CCOc1ccc(NC(=O)c2oc3ccccc3c2NC(=O)c2cc(C)cc(C)c2)cc1,82%
13,COc1ccc(OCCn2cnc3ccccc32)cc1,85%
14,Nc1nn(-c2ccccc2)nc1NC=O,95%
15,Cc1ccc(C(=O)Nc2ccc(C(=O)O)cc2)cc1S(=O)(=O)Nc1ccccc1,74%
16,COc1ccc(CCNC(=O)c2ccc(-n3c(C)cc4c3CCCC4)cc2)cc1OC,74%
17,COc1ccc2c(c1)-c1nc(NC(=O)c3ccc(Cl)cc3)sc1CC2,96%
18,CCCC(c1nnnn1Cc1ccccc1)N1CCN(c2ccccc2)CC1 (configuration not stated),42% (active)
19,CC1(C)CC(N=Cc2c(O)[nH]c(=O)[nH]c2=O)CC(C)(C)N1,85%
